Compound activity (PubChem BioAssay)
A selection: hits, their analogues and other compounds. The true share with any hit is near 15%.
SARS PLP yeast = qHTS of Yeast-based Assay for SARS-CoV PLP; AID 485353, 2010; hit rate 0.19% among 330,000; Potency, µM (titrated, usually from 32.9 µM), actives largely listed as activators; S. cerevisiae expressing SARS-CoV PLpro, growth rescue; calls by dose curve; also: nearly all actives have a fitted effect of over 55% in size
Pf growth 48h = Primary qHTS for delayed death inhibitors of the malarial parasite plastid, 48 hour incubation; P. falciparum luciferase growth in erythrocytes, 48 h; hit rate 5.9% among 310,000; Potency, µM (series often up to 28.7 µM), most hits filed as inhibitors
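Here the parasites carry a stable luciferase gene and grow inside erythrocytes in Albumax-based RPMI medium with compound for one erythrocytic cycle. Activity is scored as loss of luminescent signal.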
Pf growth 96h = Primary qHTS for delayed death inhibitors of the malarial parasite plastid, 96 hour incubation; P. falciparum luciferase reporter growth, 96 h; Potency, µM (series often up to 28.7 µM), actives largely listed as inhibitors; hit rate 6.9% among 320,000; AID 504834, 2011
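Parasite growth measured via integrated firefly luciferase reporter in P. falciparum. Infected erythrocytes at 2% hematocrit, 0.05% parasitemia final were treated 96 hours at 37 C under 5% CO2, and luminescence was read.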
HCV inhibitor = qHTS Assay for Inhibitors of Hepatitis C Virus (HCV); Huh7.5.1 HCVcc-Cre infection, luciferase reporter, 44 h; Potency, µM (series often up to 41.8 µM), actives largely listed as inhibitors; hit rate 3.4% among 340,000
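Infectious HCV cell culture screen: compound-treated cells (1,000/well, pre-plated 4 h) are infected with HCVcc-Cre at roughly 0.5 moi and grown 44 h. Infection is quantified by luciferase signal after 15 min substrate incubation at room temperature.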
HCMV antiviral = qHTS Assay for inhibitors of the human cytomegalovirus (HCMV) | HFF cells, HCMV-luciferase reporter, 72 h; stronger effect = lower value | activity change, negative = inhibition, % at 57.5 µM | hit rate 4.5% among 410,000 | AID 1259415, 2018; in the data active = activity change below about -60%; inconclusive = no clear call, values can overlap the other calls; inactive = above about -39%
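Human foreskin fibroblasts infected with luciferase-reporter HCMV at MOI 1 PFU/cell, compounds at two doses. Luciferase measured 72 h post infection; normalized to buffer-only basal and Salinomycin (10uM) controls.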
Sm TGR block = qHTS Assay for the Inhibitors of Schistosoma Mansoni Peroxiredoxins | Schistosoma mansoni thioredoxin glutathione reductase (TGR), Q962Y6 | purified TGR, DTNB reduction, TNB absorbance 405 nm | Potency, µM (series often up to 114 µM), actives largely listed as inhibitors | hit rate 3% among 360,000 | AID 485364, 2010; also: nearly all actives have a fitted effect of over 60% in size
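TGR 20 nM + NADPH 100 uM (dispensed conc.), cpd preinc 15 min RT; start with NADPH (500 uM addition) then DTNB (15 mM addition). Kinetic TNB absorbance, 405 nm filter. Four-parameter Hill fit across titration.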
Each line names hits and unclear results; the compound was inactive in the other large screens; ! = not confirmed by another sample. Unless noted, calls follow the shape of the dose curve; as a rule, active = well fitted curve in the direction sought with a large enough effect; inconclusive = small, poorly fitted or top-dose-only effect, or another doubt; inactive = no such curve, though single readings can be large; an effect the other way counts as inactive or inconclusive.

Cn1c(COc2ccccc2)nnc1SCc1nc2ccccc2[nH]1	SARS PLP yeast inconclusive, Pf growth 96h 1.5µM
COc1ccc(Cl)cc1NC(=S)NCc1ccc(S(N)(=O)=O)cc1	Pf growth 96h 12µM, HCV inhibitor inconclusive, Sm TGR block inconclusive
O=C(O)c1ccc(Cl)c(S(=O)(=O)Nc2cccc(C(=O)Nc3cccc(C(F)(F)F)c3)c2)c1	Pf growth 96h 10µM
O=C(Nc1ccccc1)SC1CCCCC1	none (no result: SARS PLP yeast, Pf growth 48h, Pf growth 96h, Sm TGR block)
CCc1ccc(Nc2n[n+](-c3ccccc3)c(-c3ccc(OCc4ccccc4)cc3)s2)cc1	Pf growth 48h inconclusive, Pf growth 96h 2.9µM, HCV inhibitor inconclusive, HCMV antiviral -96
COc1cc2nc(Nc3cccc(F)c3)nc(N)c2cc1OC	Pf growth 48h 0.41µM, Pf growth 96h inconclusive
COc1ccc(S(=O)(=O)N(C)C[C@H]2Oc3c(NC(=O)NC(C)C)cccc3C(=O)N([C@H](C)CO)C[C@@H]2C)cc1	none (no result: Pf growth 48h, Pf growth 96h, Sm TGR block)
C#CCOCCOCCOCCNc1nc(N2CCN(C(=O)[C@H]([C@@H](C)CC)n3cc([C@@H](N)Cc4ccc(O)cc4)nn3)CC2)nc(N2CCN(C(=O)[C@H](Cc3cc4ccccc4[nH]3)n3cc([C@@H](N)C(C)CC)nn3)CC2)n1 (stereo partly specified)	Pf growth 48h inconclusive, Pf growth 96h 12µM, Sm TGR block inconclusive (no result: HCV inhibitor, HCMV antiviral)
CCC(Cn1nnc2ccccc2c1=O)NC(=O)Nc1cc(Cl)ccc1OC (stereo unspecified)	none (no result: SARS PLP yeast, Pf growth 48h, Pf growth 96h, HCV inhibitor)
CCc1cc2c(=O)c(-c3nc4ccccc4n3C)coc2c(CN2CCOCC2)c1O	SARS PLP yeast inconclusive (no result: Pf growth 96h)
Cc1cccc(N2CCN(C(=O)C3CCN(c4ncnc5c4nc4n5CCCCC4)CC3)CC2)c1C	Pf growth 96h inconclusive, HCV inhibitor 7.08µM, HCMV antiviral -76.5!
CCOc1ccc(NC(=O)Cc2ccccc2)c([N+](=O)[O-])c1	SARS PLP yeast inconclusive, Pf growth 96h inconclusive
COc1ccccc1/C=C/c1nc(C#N)c(N2CCCCCC2)o1	none (no result: SARS PLP yeast, Pf growth 48h, Pf growth 96h, HCV inhibitor)
CC(CCc1ccccc1)NC(=O)CSc1nnnn1C (stereo unspecified)	Pf growth 96h 4.7µM
COC(=O)C1=C(C)NC2=C(C(=O)CC(C)(C)C2)C1c1cn(Cc2ccc(Br)cc2)nc1-c1ccccc1 (stereo unspecified)	Pf growth 48h 13µM, Pf growth 96h inconclusive, HCV inhibitor inconclusive (no result: HCMV antiviral)
O=C(O)c1ccc(Br)cn1	none
O=C1CCc2cc(S(=O)(=O)Nc3cccc(F)c3)cc3c2N1CC3	SARS PLP yeast inconclusive
CCOc1ccc(NC(=O)CCc2nc3cccnc3n2-c2ccccc2)cc1	none (no result: SARS PLP yeast, Pf growth 48h, Pf growth 96h, HCV inhibitor)
CCOC(=O)C1CCN(C(=O)CSc2c3c(nc4ccccc24)CCC3)CC1	none
CCCCN(C)CCCNC(=O)C1CC(=O)N(Cc2ccc(OC)cc2)C1 (stereo unspecified)	Pf growth 96h 12µM (no result: SARS PLP yeast)
CC(C)NC(=S)N/N=C/c1sc(N2CCCCC2)nc1-c1cccs1	SARS PLP yeast inconclusive, Pf growth 96h 0.83µM, HCV inhibitor inconclusive, HCMV antiviral inconclusive
CC1=C(C(=O)Nc2ccc(F)cc2)C(c2cccc(C)c2)n2nc(CCCO)nc2N1 (stereo unspecified)	Pf growth 96h 6.6µM
COc1ccc(C2C(C(C)=O)=C(O)C(=O)N2c2ccc(Br)cn2)cc1 (stereo unspecified)	Pf growth 48h inconclusive, Pf growth 96h 4.1µM
COc1ccc(Cn2nnnc2CN2CCc3ccccc32)cc1	none (no result: Pf growth 96h)
CC(=O)NC(CC(=O)N(Cc1ccccc1)c1ccc(C)cc1)c1ccccc1 (stereo unspecified)	Pf growth 48h inconclusive, Pf growth 96h 13µM (no result: HCV inhibitor)
COc1cc(C#CC#CCN2CCCCC2)ccc1O	Pf growth 48h 8.3µM, Sm TGR block inconclusive
COc1cc(C(=O)Sc2ccc(C)cc2)cc(OC)c1OC	Pf growth 96h inconclusive
CCc1ccccc1NC(=O)Cn1nnc2sc3c(c2c1=O)CCC(C(C)(C)C)C3 (stereo unspecified)	none (no result: SARS PLP yeast, Pf growth 48h, Pf growth 96h, HCV inhibitor)
C=CCN1C(=O)c2ccc(C(=O)N3CCN(S(=O)(=O)c4cccc(Cl)c4)CC3)cc2C1=O	SARS PLP yeast inconclusive, Pf growth 48h 10µM, Pf growth 96h 13µM, HCMV antiviral -76
Cc1[nH]c2ccccc2c1C(=O)CN1CCC(C(N)=O)(N2CCCCC2)CC1	Sm TGR block inconclusive
COc1ccc2c(c1)sc1ncc(C(=O)NCc3cccc(C)c3)c(=O)n12	none (no result: SARS PLP yeast, Pf growth 48h, Pf growth 96h, HCV inhibitor)
CCc1ccc(C2=NN(C(C)=O)C(c3ccco3)C2)cc1 (stereo unspecified)	none
O=C1c2ccsc2SCCN1Cc1c(F)cccc1Cl	Pf growth 96h inconclusive (no result: Pf growth 48h)
COc1cc(OC)c(NC(=O)CSc2nccn2C)cc1Cl	none (no result: SARS PLP yeast, Pf growth 48h, Pf growth 96h, HCV inhibitor)
Cc1cc(Nc2c(C)n(C)n(-c3ccccc3)c2=O)n2c(nc3cc(F)c(F)cc32)c1C#N	HCV inhibitor inconclusive, Sm TGR block 8.9µM (no result: HCMV antiviral)
CN(C(=O)COC(=O)c1cc(-c2ccc(Cl)s2)nc2ccccc12)C1CCS(=O)(=O)C1 (stereo unspecified)	HCV inhibitor 10µM
CCCc1cc(=O)oc2cc(OCC(=O)NC3CCN(Cc4ccccc4)CC3)ccc12	Pf growth 48h inconclusive, Pf growth 96h inconclusive, HCV inhibitor inconclusive
CC(=O)Nc1cc(-c2ccc(Cl)cc2)nn1-c1ccccc1	Pf growth 96h 9.28µM
Fc1ccc(Nc2cc3[nH]c(-c4ccccc4)cc3cn2)cc1	none (no result: SARS PLP yeast, Pf growth 48h, Pf growth 96h, HCV inhibitor, Sm TGR block)
CCc1nn2c(=O)c(S(=O)(=O)Nc3ccc(C)c(C)c3)c(C)nc2s1	HCMV antiviral -87.6 (no result: SARS PLP yeast, Pf growth 48h, Pf growth 96h, HCV inhibitor)
O=C(NCCN1CCOCC1)C(=O)NCC1OCCN1S(=O)(=O)c1ccccc1 (stereo unspecified)	Pf growth 96h inconclusive
Cc1ccc(-c2cc3ncc(C(=O)c4cc([N+](=O)[O-])ccc4O)cn3n2)cc1	none (no result: SARS PLP yeast, Pf growth 48h, Pf growth 96h, HCV inhibitor)
CC1(Cc2ccc(Cl)cc2)C(=O)Nc2ccc(-c3cccnc3)cc21 (stereo unspecified)	HCMV antiviral -66 (no result: SARS PLP yeast, Pf growth 48h, Pf growth 96h, HCV inhibitor, Sm TGR block)
Cc1cc(C)c(S(=O)(=O)N2CCCCC2CCNC(=O)C(=O)NC2CC2)c(C)c1 (stereo unspecified)	Pf growth 48h 9.3µM, Pf growth 96h inconclusive (no result: HCMV antiviral)
Cc1nn(Cc2ccccc2)c(Cl)c1C(=O)NC1CCCc2ccccc21 (stereo unspecified)	SARS PLP yeast inconclusive, Pf growth 96h inconclusive, HCV inhibitor 35.5µM
CO/N=C/CC(=O)c1ccc([N+](=O)[O-])c(CS(=O)(=O)c2ccc(Cl)cc2)c1	Pf growth 48h 15µM, Pf growth 96h inconclusive, HCV inhibitor inconclusive
COc1cc(OC)c(CN2CCCN(C)CC2)cc1Br	Pf growth 96h inconclusive, HCV inhibitor 7.08µM
